In assay [1] the test system is Wnt5a (protein binding on small-molecule microarray). Description: Wnt5a binders on small-molecule microarray, primary screen, biophysical, 635/667 nm fluorescence (AID 1142).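 Further: fluorescence read at 667 nm with signal to noise per printed feature.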 Conditions: 635 nm fluorescence, higher = more signal.
The nature of assay [2]: cell viability in Huh7 cells, primary screen, cytotoxicity control for HCV replication inhibitor project, CellTiter-Glo luminescence, basal, 48 h (AID 1143).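 Further: Huh7 hepatoma cells carrying a hepatitis C replication reporter with no stimulus; test concentration not given here.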 As to conditions: Huh7 HCV replicon, higher = more signal, called active from +8 up or from −8 down. A general note: ATP-based viability assays read luminescence as a measure of living cells.
Assay [3] can be described thus: P. aeruginosa biofilm formation inhibitors, primary screen, PAO1 strain, BacTiter-Glo luminescence, LB-PBS (AID 1144). Conditions: 12 h, higher = more signal.
Assay [4] can be described thus: CREB reporter modulators without forskolin, primary screen, cell-based, PC12, CRE-LacZ reporter, unstimulated (AID 1145). As to conditions: no forskolin, luminescence, 4.5 h, higher = more signal, called active from +8 up or from −8 down.
Assay [5] is described as follows: CREB reporter modulators under forskolin, primary screen, cell-based, PC12, CRE-LacZ reporter, forskolin-stimulated (AID 1146).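 Further: PC12 cells with 6xCRE LacZ reporter stimulated by forskolin 10 µM; beta-galactosidase reporter signal reflecting CREB driven transcription.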 Conditions: luminescence, 4.5 h, higher = more signal, called active from +8 up or from −8 down.
In assay [6] the target is Streptavidin (Streptomyces avidinii) (UniProt P22629). The experiment in a line: streptavidin binders on small-molecule microarray, primary screen, artefact control for SMM compound annotation, biophysical, 635/667 nm fluorescence (AID 1147).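 Further: signal reflects streptavidin binding to arrayed compounds as a control protein.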 Conditions: streptavidin binding, higher = more signal.
Assay [7] is described as follows: small-molecule binders of probe aInhba, primary screen, biochemical, small-molecule microarray, 635/667 nm fluorescence (AID 1148).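 Further: score merges 667nm spot fluorescence with signal-to-noise for antibody binding to printed compounds.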 As to conditions: higher = more signal.
Assay [8] concerns the target Torsin-1A (Homo sapiens) (UniProt O14656). Description: torsin A binders from cell lysate, primary screen, small-molecule microarray, wild-type, 635/667 nm (AID 1149). As to conditions: COS7 hTOR1A-WT lysate, 635 nm fluorescence, higher = more signal.
Assay [9] has the same target. The experiment in a line: small-molecule binders of mutant TOR1A in lysate, primary screen, cell lysate, small-molecule microarray, COS7 lysate, 635/667 nm fluorescence (AID 1150).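 Further: score pools 667 nm emission and signal to noise measuring lysate protein binding.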 As to conditions: COS7 hTOR1A mutant lysate, 635 nm fluorescence, higher = more signal.
Assay [10] concerns Sonic hedgehog protein (Shh). Description: small-molecule binders of Shh protein, primary screen, biochemical, small-molecule microarray, 635/667 nm fluorescence (AID 1151).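 Further: Shh protein binding to compounds spotted on small-molecule microarray slides; score combines spot fluorescence intensity with signal-to-noise across triplicate slides.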 As to conditions: small-molecule microarray binding, 635 nm fluorescence; higher = more signal.
Assay [11] is described as follows: E. coli DRC41 culture turbidity changes, primary screen, E. coli filamentation inducer project, strain DRC41, OD650, 48 h (AID 1152).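 Further: E. coli MC1000 strain DRC41 lacking acrAB efflux pump and sulA.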 As to conditions: E. coli DRC41 (acrAB sulA), higher = more signal, called active from +8 up or from −8 down.
The nature of assay [12]: small-molecule binders of probe aLefty1, primary screen, biochemical, small-molecule microarray, 635/667 nm fluorescence (AID 1153).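 Further: score merges spot fluorescence with signal-to-noise ratio from the scanned slide images.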 As to conditions: higher = more signal.
Assay [13] in a line: PSAC antagonists in infected red cells, primary screen, cell-based, P. falciparum Indochina, OD700, 1 h (AID 1154). As to conditions: P. falciparum Indochina infected RBC osmotic lysis, higher = more signal, called active from +8 up or from −8 down.
Assay [14] can be described thus: PSAC antagonists in infected red cells, primary screen, cell-based, P. falciparum Indochina, OD700, 2 h (AID 1155).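 Further: lysis reports solute entry through the parasite surface anion channel PSAC; channel blockers reduce lysis of infected cells.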 Conditions: P. falciparum Indochina infected erythrocytes, osmotic lysis OD700; higher = more signal, called active from +8 up or from −8 down.
The nature of assay [15]: osmotic lysis modulators in infected erythrocytes, primary screen, PSAC antagonist project, cell-based, P. falciparum Indochina, OD700, 3 h (AID 1156). Conditions: higher = more signal, called active from +8 up or from −8 down.
Assay [16] is described as follows: PSAC antagonists in infected red cells, primary screen, cell-based, P. falciparum Indochina, OD700, 18 h (AID 1157). Conditions: P. falciparum Indochina infected erythrocytes, osmotic lysis OD700, 18 h; higher = more signal, called active from +8 up or from −8 down.
Assay [17] can be described thus: modulators of S6 phosphorylation in cells, primary screen, cell-based, A549, cytoblot, luminescence, serum-stimulated (AID 1158).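 Further: serum-stimulated A549 lung adenocarcinoma cells; signal is phosphorylated S6 detected by cytoblot immunostaining with HRP secondary.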 Conditions: A549 phospho-S6 cytoblot, 5 h, higher = more signal.
Assay [18] concerns the target NADPH oxidase 2 (Homo sapiens) (UniProt P04839). Description: NOX2-dependent H2O2 signal modulators, primary screen, NOX inhibitor project, cell-based, HEK293-NOX2, PMA-stimulated, Amplex Red fluorescence (AID 1159). Further: test concentration not given here. Conditions: 45 min, higher = more signal, called active from +8 up or from −8 down.
In assay [19] the target is NADPH oxidase 4 (Homo sapiens) (UniProt Q9NPH5). Description: NOX4-dependent H2O2 signal modulators, primary screen, NOX inhibitor project, cell-based, HEK293-NOX4, tetracycline-induced, Amplex Red fluorescence (AID 1160). As to conditions: 45 min, higher = more signal, called active from +8 up or from −8 down.
For assay [20], the target named is NADPH oxidase 5 (Homo sapiens) (UniProt Q96PH1). The experiment in a line: NOX5-dependent H2O2 signal modulators, primary screen, NOX inhibitor project, cell-based, HEK293-NOX5, Amplex Red fluorescence (AID 1161). Conditions: HEK293-NOX5, ionomycin, 45 min, higher = more signal.

Molecules are shown by their SMILES. Activity calls are given as the source filed them. Unless noted, how the calls were made is not given here.

Chain of NADPH oxidase 5 (Homo sapiens) (Q96PH1 whole entry, looked up): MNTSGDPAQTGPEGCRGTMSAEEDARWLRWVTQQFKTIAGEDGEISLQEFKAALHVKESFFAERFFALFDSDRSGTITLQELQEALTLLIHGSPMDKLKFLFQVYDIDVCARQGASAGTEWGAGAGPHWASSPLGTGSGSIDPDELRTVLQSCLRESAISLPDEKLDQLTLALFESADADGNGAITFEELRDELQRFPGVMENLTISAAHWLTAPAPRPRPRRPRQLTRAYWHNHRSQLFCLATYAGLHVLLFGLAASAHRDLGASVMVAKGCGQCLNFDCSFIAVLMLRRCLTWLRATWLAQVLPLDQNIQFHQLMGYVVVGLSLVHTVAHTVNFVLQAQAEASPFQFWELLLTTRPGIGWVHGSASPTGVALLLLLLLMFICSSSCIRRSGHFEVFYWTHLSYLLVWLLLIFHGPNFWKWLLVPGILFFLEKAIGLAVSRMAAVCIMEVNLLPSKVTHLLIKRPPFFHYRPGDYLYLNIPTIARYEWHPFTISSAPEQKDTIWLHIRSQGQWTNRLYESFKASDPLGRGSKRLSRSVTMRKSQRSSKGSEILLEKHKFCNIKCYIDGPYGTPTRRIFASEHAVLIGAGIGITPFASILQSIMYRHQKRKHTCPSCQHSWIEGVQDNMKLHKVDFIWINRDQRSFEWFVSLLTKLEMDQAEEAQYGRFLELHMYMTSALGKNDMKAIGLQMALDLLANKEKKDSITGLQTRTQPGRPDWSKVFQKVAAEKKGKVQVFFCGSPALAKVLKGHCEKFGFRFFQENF
Chain of Streptavidin (Streptomyces avidinii) (P22629 whole entry, looked up): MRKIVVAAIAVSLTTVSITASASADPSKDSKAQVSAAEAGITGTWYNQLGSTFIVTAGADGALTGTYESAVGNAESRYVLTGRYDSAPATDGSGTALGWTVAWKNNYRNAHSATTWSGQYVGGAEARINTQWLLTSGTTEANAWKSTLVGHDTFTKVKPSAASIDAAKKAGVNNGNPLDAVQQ
Chain of NADPH oxidase 2 (Homo sapiens) (P04839 whole entry, looked up): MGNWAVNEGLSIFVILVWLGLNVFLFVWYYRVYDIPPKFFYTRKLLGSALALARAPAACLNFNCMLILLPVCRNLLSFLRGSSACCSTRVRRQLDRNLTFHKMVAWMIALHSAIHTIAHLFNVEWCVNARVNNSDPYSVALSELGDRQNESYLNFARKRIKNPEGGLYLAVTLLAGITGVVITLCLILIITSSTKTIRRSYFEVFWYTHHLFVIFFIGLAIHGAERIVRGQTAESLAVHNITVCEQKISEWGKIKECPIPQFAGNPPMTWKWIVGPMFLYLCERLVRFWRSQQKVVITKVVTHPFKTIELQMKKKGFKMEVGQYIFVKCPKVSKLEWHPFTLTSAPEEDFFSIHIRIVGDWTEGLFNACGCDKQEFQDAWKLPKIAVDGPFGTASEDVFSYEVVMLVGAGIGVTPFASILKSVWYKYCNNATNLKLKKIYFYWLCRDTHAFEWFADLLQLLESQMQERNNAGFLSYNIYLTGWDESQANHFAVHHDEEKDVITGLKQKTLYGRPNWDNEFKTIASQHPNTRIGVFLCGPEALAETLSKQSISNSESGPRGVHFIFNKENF
Chain of NADPH oxidase 4 (Homo sapiens) (Q9NPH5 whole entry, looked up): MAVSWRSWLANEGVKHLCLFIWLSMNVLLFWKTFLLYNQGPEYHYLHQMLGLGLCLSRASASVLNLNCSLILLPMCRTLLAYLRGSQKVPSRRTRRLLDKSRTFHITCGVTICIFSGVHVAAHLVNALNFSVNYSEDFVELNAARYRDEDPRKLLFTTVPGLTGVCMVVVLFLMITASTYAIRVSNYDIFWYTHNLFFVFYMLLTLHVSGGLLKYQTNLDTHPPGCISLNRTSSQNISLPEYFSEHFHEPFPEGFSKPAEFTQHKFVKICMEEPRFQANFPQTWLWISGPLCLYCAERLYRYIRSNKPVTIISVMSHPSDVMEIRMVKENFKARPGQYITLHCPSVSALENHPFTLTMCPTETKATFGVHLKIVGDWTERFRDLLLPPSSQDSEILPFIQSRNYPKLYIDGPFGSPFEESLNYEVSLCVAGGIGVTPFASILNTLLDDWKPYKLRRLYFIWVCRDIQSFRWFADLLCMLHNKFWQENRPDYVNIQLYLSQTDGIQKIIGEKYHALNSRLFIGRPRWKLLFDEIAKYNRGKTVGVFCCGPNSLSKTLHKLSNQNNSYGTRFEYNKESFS
Chain of Torsin-1A (Homo sapiens) (O14656 whole entry, looked up): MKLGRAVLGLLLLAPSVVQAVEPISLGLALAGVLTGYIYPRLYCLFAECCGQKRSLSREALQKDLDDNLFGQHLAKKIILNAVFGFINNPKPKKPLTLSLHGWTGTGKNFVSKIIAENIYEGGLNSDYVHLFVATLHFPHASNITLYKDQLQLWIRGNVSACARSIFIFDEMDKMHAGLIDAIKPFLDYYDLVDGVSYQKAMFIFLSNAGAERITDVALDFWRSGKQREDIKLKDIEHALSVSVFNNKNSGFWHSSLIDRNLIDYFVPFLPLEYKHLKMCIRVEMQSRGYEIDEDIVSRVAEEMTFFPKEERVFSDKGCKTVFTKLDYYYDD

For `CON=C(C)CCN1CCCc2nc(C)c(C)cc21`, the composite z-score in [1] is 0.377; in [6], 0.286; in assay [7] it was -0.0645; in assay [8], -0.209; in assay [9], 0.23; in assay [10], 1.07. The compound also showed a composite z-score in [12] of -0.0601. Moreover, the z-score in assay [2] is 0.258 (inactive); in assay [3], 0.128 (inactive); in assay [4], 0.345 (inactive); in assay [5], -0.0543 (inactive); in [11] it was -2.33 (inactive); in assay [13], 1.03 (inactive). Moreover, the z-score in assay [14] was 0.498 (inactive); in [15], 0.619 (inactive); in [16], 0.49 (inactive); in [17] it was -0.621; in assay [18] it was -1.52 (inactive); in [19], -1.06 (inactive). In assay [20], this compound yielded a z-score of -0.493.

For `CC(CCN1CCc2nc(-c3ccccc3)c(-c3ccccc3)cc2C1)=NO[C@@H](C)c1cc(-c2c(C)cc(C)cc2C)no1`, the composite z-score was -0.405 in assay [1]; 2.15 in [6]; -0.159 in assay [7]; 0.199 in assay [8]; 0.153 in assay [9]; -0.387 in [10]. The composite z-score in [12] is -0.0099. For the same compound, the z-score was -2.58 (inactive) in assay [2]; -0.832 (inactive) in assay [3]; 2.71 (inactive) in assay [4]; -0.426 (inactive) in [5]; -1.03 (inactive) in [11]; -0.0185 (inactive) in [13]. The z-score was -0.429 (inactive) in assay [14]; 1.5 (inactive) in assay [15]; -1.37 (inactive) in [16]; 0.831 in assay [17]; -0.861 (inactive) in assay [18]; -0.901 (inactive) in [19]. Besides, the z-score in assay [20] was -0.296.

On to `CCOC(=O)CCN1C(=O)[C@H]2[C@H]3[C@H](O)[C@H](O)CC(=NO[C@@H]4O[C@H](CO)[C@@H](O)[C@H](O)[C@H]4O)[C@H]3CC[C@H]2C1=O`, for which the composite z-score in [1] is -0.167; in [6] it was -0.0432; in assay [7], -0.05; in [8], 0.629; in [9] it was 0.307; in assay [10], 0.493. For the same compound, in assay [12], the composite z-score is 0.493. Moreover, the z-score was 0.38 (inactive) in assay [2]; 0.132 (inactive) in assay [3]; 0.241 (inactive) in assay [4]; 0.497 (inactive) in assay [5]; 0.131 (inactive) in [11]; -0.266 (inactive) in [13]. The z-score in [14] was -0.163 (inactive); in [15], -0.788 (inactive); in [16], -0.0643 (inactive); in assay [17], 0.199; in assay [18], 0.444 (inactive); in [19], 0.451 (inactive). The compound also yielded a z-score in assay [20] of -0.9.

On to `CCOC(=O)[C@H](Cc1ccccc1)NC(=O)CCC1CC(OC(=O)NCc2cccc3ccccc23)CC2(CCCC(COC(=O)NCCOc3ccccc3)O2)O1` (stereo not given in full), for which the composite z-score in [1] was -0.0525; in [6], 0.419; in assay [7], 0.0667; in assay [8], 0.0468; in assay [9] it was 1.47; in [10] it was 0.825. This compound also came in with a composite z-score in assay [12] of -0.0094. The z-score was -2.73 (inactive) in assay [2]; -1.35 (inactive) in assay [3]; -0.523 (inactive) in assay [4]; 0.57 (inactive) in [5]; -1.98 (inactive) in assay [11]; -0.623 (inactive) in assay [13]. The z-score was -0.824 (inactive) in [14]; 0.48 (inactive) in [15]; -1.33 (inactive) in [16]; 1.01 in [17]; 0.0124 (inactive) in assay [18]; 0.762 (inactive) in assay [19]. In assay [20], this compound registered a z-score of 1.06.

Source of the values: PubChem BioAssay.
